A word on the inhibition: it is the drop in the measured response relative to a control, in per cent.

The target in this assay is Neuropilin-1 (Homo sapiens) (UniProt O14786). In words: NRP-1 b1b2 CendR peptide binding inhibitors, dose response, biochemical, FP and AlphaScreen panel (AID 651650). As to conditions: NRP-1 b1b2 / RPARPAR peptide binding, FP or AlphaScreen; run 1, at 100 µM (top of the series). A general note: Bead proximity is the source of the signal in Alpha formats.
Neuropilin-1 (Homo sapiens), sequence (O14786 whole entry, looked up): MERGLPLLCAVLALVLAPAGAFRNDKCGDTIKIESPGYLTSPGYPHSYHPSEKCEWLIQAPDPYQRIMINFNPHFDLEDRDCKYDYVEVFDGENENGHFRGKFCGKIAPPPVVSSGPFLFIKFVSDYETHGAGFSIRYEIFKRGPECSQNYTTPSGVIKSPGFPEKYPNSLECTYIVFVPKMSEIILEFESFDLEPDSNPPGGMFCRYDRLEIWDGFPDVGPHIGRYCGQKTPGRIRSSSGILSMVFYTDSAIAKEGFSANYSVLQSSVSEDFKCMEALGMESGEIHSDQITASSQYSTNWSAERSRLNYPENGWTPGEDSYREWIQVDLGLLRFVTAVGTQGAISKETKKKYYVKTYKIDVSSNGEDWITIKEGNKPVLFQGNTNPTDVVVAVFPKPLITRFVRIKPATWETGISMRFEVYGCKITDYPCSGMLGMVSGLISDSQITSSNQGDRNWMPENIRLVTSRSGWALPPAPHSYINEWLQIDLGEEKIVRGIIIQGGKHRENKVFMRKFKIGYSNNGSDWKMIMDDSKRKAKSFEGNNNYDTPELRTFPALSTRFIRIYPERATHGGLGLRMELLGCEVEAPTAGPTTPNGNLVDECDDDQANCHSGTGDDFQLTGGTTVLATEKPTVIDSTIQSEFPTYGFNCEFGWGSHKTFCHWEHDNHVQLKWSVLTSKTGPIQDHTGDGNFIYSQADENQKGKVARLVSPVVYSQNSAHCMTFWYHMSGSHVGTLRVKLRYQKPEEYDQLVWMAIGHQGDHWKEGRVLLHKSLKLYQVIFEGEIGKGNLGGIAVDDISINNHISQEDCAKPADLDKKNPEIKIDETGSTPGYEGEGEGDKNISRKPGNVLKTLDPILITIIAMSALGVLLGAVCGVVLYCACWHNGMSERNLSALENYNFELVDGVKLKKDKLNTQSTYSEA
`CC(OC(=O)c1ccco1)C(=O)Nc1nc(-c2ccccc2)cs1` (centres undefined): the inhibition is -9.71%. Consider `Cc1nnc(SC(C)C(=O)Nc2ccc(S(=O)(=O)NC3CCCCC3)cc2)s1` (centres undefined), for which the inhibition turned out to be 21.8%. As for `CCCCOc1ccc(C(=O)N/C(=C/C=C/c2ccccc2)C(=O)NCCCO)cc1`, the inhibition amounted to 10.5%. For the molecule `CCOC(=O)Cc1ccc(NS(=O)(=O)c2ccc(SC)cc2)cc1`, the inhibition was determined as 19.4%. As for `CCCN(C(=O)Cn1c(C(F)(F)F)nc2ccccc21)C1CCS(=O)(=O)C1` (centres undefined), the inhibition is 60.7%. For the molecule `COC(=O)c1ccc(Cn2nnc3c(=O)[nH]c(C4CCCN(S(=O)(=O)c5cccc(Cl)c5)C4)nc32)cc1` (centres undefined), the inhibition is 35.3%. For the molecule `CN(C)CCOC(c1ccc(Cl)cc1)c1ccccn1` (centres undefined), the inhibition was 32%. Consider `O=C1CSC(c2cn(-c3ccccc3)nc2-c2cccs2)N1CC1CCCO1` (centres undefined), for which the inhibition worked out at 73.3%. As for `O=C(c1ncn(Cc2ccccc2)c1C(=O)N1CCc2ccccc2C1)N1CCc2ccccc2C1`, the inhibition amounted to 23%. As for `COc1cccc(-c2ccc3c(c2)N(Cc2ccccc2OC)C(=O)C(C)S3)c1` (centres undefined), the inhibition was -18.6%. As to `O=[N+]([O-])c1cc(-c2csc(NCCc3nc4cc(C(F)(F)F)ccc4n3CCCO)n2)ccc1Cl`, the inhibition stood at 33.1%.

For `Cc1cn([C@H]2C[C@H](O)[C@@H](CCC(=O)NCCc3ccc4ccccc4c3)O2)c(=O)[nH]c1=O`, the inhibition worked out at 22.6%. Turning to `Cc1ccccc1OCC1Cc2c(nc(N)c(C#N)c2N)O1` (centres undefined), the inhibition is -18.4%. Consider `Cc1cccc(N(CC(=O)NC2CCCC2)C(=O)CS(=O)CC(=O)Nc2ccc3c(c2)OCO3)c1C` (centres undefined), for which the inhibition was 49%. The result for `Cc1cc(N/C(=N/S(=O)(=O)c2cc(F)ccc2F)c2ccccc2)n(-c2ccccc2)n1` reads -9.15%; that for `COc1ccccc1C(=O)NC(=O)CSc1nncn1C`, 30.4%.

Take `C[C@@H](C(=O)Nc1cccnc1)n1c(=O)[nH]c2ccccc2c1=O`: the inhibition came to 44.7%. The same measure for `COC(=O)c1ccn(C(=O)c2ccc(Cl)cc2)n1`: 39.2%; for `O=C(O)c1ccccc1CSc1ccccn1`: 101%.

Consider `CC(C)C(N)c1csc(NC(=O)Nc2cccc(C(F)(F)F)c2)n1` (centres undefined), for which the inhibition was determined as 28.7%. As to `O=C(O)CSc1nnc(-c2ccc(Cl)cc2Cl)n1-c1ccc(Cl)cc1`, the inhibition stood at 74.1%.

Take `O=C(NCCN1CCN(C(=O)c2cccc(OC(F)F)c2)CC1)c1cccc(OC(F)F)c1`: the inhibition was 0.403%. The same measure for `Cc1ccc(C(=O)N2CCN(C34CC5CC(CC(C5)C3)C4)CC2)o1`: 57.6%.

`COc1ccc(-c2noc(CN(C(=O)c3ccc4c(c3)OCO4)C(C)C)n2)cc1`: the inhibition amounted to 27.6%. For `CCOC(=O)C1(O)CC(C)=NN1C(=O)c1cccc(Br)c1` (centres undefined), the inhibition amounted to 35.1%. Take `CCCCN(c1ccccc1)S(=O)(=O)c1ccc2c(c1)CCN2C(=O)CCC(=O)O`: the inhibition worked out at 8.36%. The same measure for `Cc1cc(C)n(-c2nnc3n2N=C(c2c[nH]c4ccccc24)CS3)n1`: 2.19%. As to `O=C(NNC(=O)c1ccccc1Cl)c1cccnc1`, the inhibition was 94%. For `c1ccc2c(CNc3ccc(CNc4ncn[nH]4)cc3)cccc2c1`, the inhibition came out at 25.6%. Consider `C=CCOc1ccc(C2/C(=C(\O)c3c(C)[nH]c(C(=O)OC)c3C)C(=O)C(=O)N2CCN(C)C)cc1` (centres undefined), for which the inhibition was 3.64%.

For `Oc1ccccc1-c1ccn[nH]1`, the inhibition amounted to 32%.

Consider `Cc1cc(C)cc(N(CCC(=O)O)S(=O)(=O)c2ccc3ccccc3c2)c1`, for which the inhibition was 38.7%.

Regarding `Cc1onc(-c2ccccc2)c1C(=O)N1CCCC1`, the inhibition turned out to be 31.9%. Take `O=C(COC(=O)c1ccccn1)c1ccc([N+](=O)[O-])cc1`: the inhibition came out at 66.4%. The same measure for `COC(=O)CCCC1=CC2=CC(=O)C(C)(OC(=O)c3cccs3)C(=O)C2=CN1CCCOC(C)C` (centres undefined): 93.3%; for `COc1cccc(OCCNC(=O)Nc2cc(F)c(F)cc2Cl)c1`: 54.1%; for `O=C(NCCCN1CCCC(O)C1)c1cc(COc2ccc(F)cc2F)on1` (centres undefined): 50.2%. With `O=C(Cn1cccc1C(=O)c1ccccc1)NCCC1=CCCCC1`, the inhibition is 94.3%. `CC(NCCOCCOc1ccccc1)c1ccccc1` (centres undefined): the inhibition came to 39.6%.
